D2 ag-1: Beta-Arrestin HTS for Positive Allosteric Modulators of the Human D2 Dopamine Receptor: Agonists; activation, % (test concentration not listed); DiscoveRx PathHunter D2 beta-arrestin, luminescence, 90 min; 100% = 57 uM dopamine signal; hit rate 0.084% among 360,000; in the data active = activation above about 40%
Target sequence (P14416 whole entry, looked up): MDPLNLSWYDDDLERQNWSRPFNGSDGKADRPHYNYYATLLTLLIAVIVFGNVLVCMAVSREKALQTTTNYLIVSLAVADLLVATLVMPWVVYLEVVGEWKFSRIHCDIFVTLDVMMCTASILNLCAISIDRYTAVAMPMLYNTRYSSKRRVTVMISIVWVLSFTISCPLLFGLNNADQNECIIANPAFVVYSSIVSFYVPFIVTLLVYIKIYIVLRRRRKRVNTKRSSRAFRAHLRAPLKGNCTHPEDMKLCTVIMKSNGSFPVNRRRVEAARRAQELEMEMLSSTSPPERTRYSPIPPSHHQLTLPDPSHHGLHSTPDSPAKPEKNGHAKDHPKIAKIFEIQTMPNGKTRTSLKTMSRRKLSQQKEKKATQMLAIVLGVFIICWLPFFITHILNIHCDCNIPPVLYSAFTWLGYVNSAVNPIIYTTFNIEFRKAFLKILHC
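DiscoveRx PathHunter D2 beta-arrestin cells (2,100/well) attached overnight, then compound-stimulated 90 min at 37 C in HBSS/10 mM HEPES/0.1% Tween-20 buffer; beta-galactosidase complementation read by luminescence after 1 h at ambient temperature. Dopamine 57 uM final (EC100) as control.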
D2 ag-2: HTS Assay for Allosteric Agonists of the Human D2 Dopamine Receptor: Primary Screen for Agonists | HEK293 T-REx D2 cells, calcium flux agonist mode | activation, % at 2 µM | hit rate 0.53% among 340,000;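 active = activation over 3 SD above normal in the single-dose calcium agonist read, cut at about 30% in these data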; note: 0% is about no effect
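Agonism is scored from calcium flux in a force-coupled, inducible HEK293 cell line expressing D2, read kinetically for 180 s after compound addition against dopamine controls.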
D2 antagonist: HTS Assay for Allosteric Antagonists of the Human D2 Dopamine Receptor: Primary Screen for Antagonists; HEK293 TREx D2 cells, calcium flux, dopamine EC80; hit rate 2% among 340,000; inhibition, % at 10 µM; D(2) dopamine receptor (Homo sapiens), P14416; in the data active = inhibition above about 30%; inactive = below that, where a call was filed; note: 0% is about no effect
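Calcium mobilization kinetics were recorded at 1 s intervals in tetracycline-induced HEK293 T-REx D2 cells, first for 180 s after compound addition and then 180 s after EC80 dopamine.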
D2 PAM-1: Beta-Arrestin HTS for Positive Allosteric Modulators of the Human D2 Dopamine Receptor: Potentiators | DiscoveRx D2 beta-arrestin cells, luminescence, 90 min; 100% = 57 uM dopamine signal | potentiation, % (no concentration beside the values) | hit rate 0.23% among 360,000; in the data active = potentiation above about 50%
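PathHunter beta-arrestin assay in DiscoveRx D2 cells. Compounds were added with an EC20 of dopamine (50 nM final) for 90 min at 37 deg C. Luminescence was read 1 h after detection reagent, with 57 uM dopamine as the EC100 control.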
D2 PAM-2: HTS Assay for Positive Allosteric Modulators of the Human D2 Dopamine Receptor: Primary Screen for Potentiators | hit rate 0.34% among 340,000 | AID 485347, 2010 | potentiation, % at 10 µM | HEK293 T-REx D2, calcium flux, EC20 dopamine potentiation;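 active = potentiation over 3 SD above the plate norm, cut at about 30% in these data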; note: 0% is about no effect
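Tetracycline-induced HEK293 T-REx cells force-coupled to calcium signalling expressed D2; compounds were pin-added after a 10 s baseline, read kinetically 180 s, then an EC20 dopamine challenge followed with a further 180 s calcium read.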
Numbers without * were called inactive; . = no result given; ! = repeats disagree. Rows were chosen to be rich in hits. Some 2.4% of all compounds tested hit in one or more screens of this group.

SMILES	D2 ag-1	D2 ag-2	D2 antagonist	D2 PAM-1	D2 PAM-2
COC(=O)c1ccc(NC(=O)CN2CCN(CCO)CC2)cc1	0	0	33*	-1	-11
Cc1ccc(/C=N/Nc2nncc(-c3ccccc3)n2)o1	-4	0	51*	-3	-10
Cc1ccc(-c2c[n+](CC(=O)Nc3c(C)cccc3C)c3n2CCC3)cc1	-6	1	0	-19	-13
Cc1ccc(NC(=O)C2C3C=CC4(O3)C2C(=O)N(CCCN2CCOCC2)C4C(=O)NC2CCCCC2)cc1Cl (stereo unspecified)	5	1	31*	-8	2
CCN(CC)c1ccc2cc(-c3nc4ccccc4n3C)c(=O)oc2c1	2	72*	40*	6	-8
COc1ccc(O)c(N)c1	.	1	-19	.	43*
Cc1cc(Nc2ccc(Cl)cc2)n2ncnc2n1	-2	0	-3	-4	5
COc1ccc(NC(=O)CS(=O)(=O)c2cn(CC(=O)N(C(C)C)C(C)C)c3ccccc23)c(OC)c1	0	-1	13	12	10
Cc1cc(C(F)(F)F)n(-c2nc(C(=O)O)cs2)n1	1	0	-3	-4	-4
NC(=O)C1CC(=O)N(c2ccc(OCc3ccc([N+](=O)[O-])cc3)cc2)C1 (stereo unspecified)	9	0	-12	1	4
O=C(N[C@H](CO)[C@H](O)c1ccc([N+](=O)[O-])cc1)C(Cl)Cl	-5	.	.	-9	.
C=C(C)c1cccc(C(C)(C)NC(=O)N2CCN(c3ccccn3)CC2)c1	1	5	31*	-3	-4
COc1ccc(Cc2nc(-c3ccccn3)no2)cc1	-2	1	34*	-1	5
O=C(c1ccc([N+](=O)[O-])cc1)N1CCN(c2cccc3[nH]ccc23)CC1	-2	15	-1	-15	-9
CCOC(=O)c1ccc(NC(=O)CC2Nc3cc(C)c(C)cc3NC2=O)cc1 (stereo unspecified)	.	1	.	.	-7
CCN1CCN(C(c2ccc(F)cc2)c2sc3nc(-c4ccco4)nn3c2O)CC1 (stereo unspecified)	.	-1	.	.	7
CCCn1cc(S(=O)(=O)c2ccccc2)c(=O)c2cc(OC)c(OC)cc21	-3	0	1	-7	39*
Cc1ccccc1C(=O)NCc1nc2cccnc2n1Cc1ccccc1	.	0	.	.	.
Cc1ccccc1C(=O)NC1CC2CCCC(C1)N2Cc1ccccc1 (stereo unspecified)	-6	-2	71*	0	-20
Cc1ccc(NC(=O)c2cccc3c(=O)c4c([nH]c23)CCCC4)c(C)c1	.	0	.	.	4
O=C(NC1CC2CCCC(C1)N2Cc1ccccc1)c1cccc(F)c1 (stereo unspecified)	-1	0	84*	-80	-22
COc1ccc(Cc2nc(-c3ccncc3)no2)cc1	-1	-1	-20	51*	5
C[N+](C)(C)CC/C=C1/c2ccccc2CSc2ccccc21	-3	-1	-5	-11	0
c1ccc(-c2nnc(CN3CCN(c4ccccn4)CC3)o2)cc1	.	.	.	.	-21
Nc1nonc1-c1nc2ccccc2n1CC(=O)N1CCN(c2ccc(F)cc2)CC1	1	1	-30	-11	50*
SMILES	D2 ag-1	D2 ag-2	D2 antagonist	D2 PAM-1	D2 PAM-2
CCOc1cc(C#N)c(-n2nnc3c(sc4nc(C)cc(C)c43)c2=O)cc1OCC	.	-1	.	.	.
CN(C)S(=O)(=O)c1cc(NC(=O)Cn2ccsc2=N)ccc1Cl	0	0	-13	30	-17
CCN(CC)CCOc1nnc(-c2ccc(OC)cc2)c2ccccc12	1	0	0	-26	-9
CC(=O)N1c2ccccc2C(=O)C1N1CCN(c2cc(Cl)ccc2C)CC1 (stereo unspecified)	.	0	.	.	6
CCN(CC)c1ccc(NC(=O)C2COc3ccc(OC)cc3C2)c(C)c1 (stereo unspecified)	.	0	.	.	-4
C=CCNCCOc1ccc(C)cc1[N+](=O)[O-]	-4	0	46*	-8	-31
CN1CCN(CC/C=C2/c3ccccc3Sc3ccc(S(=O)(=O)N(C)C)cc32)CC1	-3	1	80*	-35	-23
Cc1nc2ccccc2n2c(O)c(CC(=O)O)cc12	14	2	2	79*	-7
COC(=O)c1cc2oc3ccccc3c2n1CC(=O)Nc1cccc(SC)c1	.	0	.	.	-13
Cc1c(NC2=C(Cl)C(=O)N(c3ccccc3)C2=O)c(=O)n(-c2ccccc2)n1C	-2	1	38*	-10	1
N#CCOC(=O)C1CCN(S(=O)(=O)c2ccc3c(c2)OCCO3)CC1	-1	1	5	1	34*
COC(=O)c1c(NC(=O)C(=O)NCC2CCCO2)sc2c1CC(C)(C)OC2 (stereo unspecified)	-1	0	36*	-27	-13
Cn1nc(C(=O)Nc2ccc(F)c(Cl)c2)c2c1-c1ccccc1S(=O)(=O)C2	.	-1	.	.	-1
O=C(NC(=O)N1CCN(c2cccc(Cl)c2)CC1)c1ccc(Cl)cc1	6	4	57*	-29	-17
Cc1ccc(S(=O)(=O)NC(=O)Nc2cccc([N+](=O)[O-])c2)cc1	1	0	68*	-8	1
NC(=O)c1ccccc1NC(=O)Cn1nc(Cc2cccnc2)c2ccccc2c1=O	.	0	.	.	4
CCOc1ccc(-c2c(C(=O)N/N=C/c3ccc(C)o3)nnn2-c2nonc2N)cc1	-4	0	8	-1	-5
O=C(COc1ccc(Cl)cc1Cl)NC(=O)N1CCCCC1	1	-2	32*	-15	-23
COc1ccc(S(=O)(=O)c2c(C(=O)c3ccc(C)c(C)c3)cnc3ccc(C)cc23)cc1	.	.	.	.	-6
CCCCn1c(=N)c(S(=O)(=O)c2ccc(Cl)cc2)cc2c(=O)n3cccc(C)c3nc21	.	-1	.	.	8
CCc1nnc(NC(=O)c2cc(=O)c3cc(C)ccc3o2)s1	.	0	.	.	9
Cc1ccc(CNc2ccc3c(c2)ncn3C(C)C)cc1	-2	37*	-3	-11	-1
COc1ccc(OC)c(N2C(=O)CC(Cc3ccc(Cl)cc3)C2=O)c1 (stereo unspecified)	-2	1	-22	-13	29
Cc1ccccc1C(C(=O)NC1CCCC1)N(C(=O)CNC(=O)c1ccco1)c1cccnc1 (stereo unspecified)	.	1	51*	.	1
